Data on 39 compounds can be found in PubChem BioAssay (NCI).

Each structure is given as a SMILES string. “And” between values parts separate entries of the source, which are not always exact repeats. Equal values may be shown once. Compounds without any hit were thinned out: in the full panel of roughly 79,000, 15% have a hit. The source made the active and inactive calls. Rule as the data show it: active = growth inhibition above about 70%; inactive = the rest.

This test is described as follows: NCI Yeast Anticancer Drug Screen. Data for the cln2 rad14 strain (AID 165).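 Also: 0% = growth equal to vehicle treated cultures.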 To be noted: S. cerevisiae cln2 rad14 strain, at 50.0 µM, hits give high values. The essentials:
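Yeast strain cln2 rad14, bearing defects in cell cycle control and DNA repair, serves as the test system; values reflect growth inhibition compared with vehicle.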
As for `Cc1cc(C)c(O)c(C)c1.[Hg]`, the growth inhibition is 99.4% (active).
For the compound `CC(O)C(=O)O.CC(O)C(=O)O.[Ni]` (centres undefined), the growth inhibition was 74% (active).
Consider `CC(=O)OC1C(=O)OCC23CCC4(C)OC4C2OC2CC(OC(=O)/C=C/C=C/C(=O)OCCC1C)C3(C)C21CO1` (centres undefined), for which the growth inhibition is 92.5% (active).
Turning to `CN1C(=O)CC[C@@]2(C)C1=CC[C@H]1[C@@H]3CC[C@H](O)[C@@]3(C)CC[C@@H]12`, the growth inhibition is -3.4% (inactive).
With `CC[C@H](C)c1occ2c(O)c(C(=O)O)c(=O)cc-2c1C`, the growth inhibition was 3.2% (inactive).
For `O=[N+]([O-])[O][Tl]([c]1ccccc1)[c]1ccccc1`, the growth inhibition is 20.4% (inactive).
For the compound `CCCC[CH2][Sn]([CH2]CCCC)[CH2]CCCC.CCCC[CH2][Sn]([CH2]CCCC)[CH2]CCCC`, the growth inhibition is 98.8% (active).
In the case of `Nc1cc(Cl)ccc1C(=O)c1ccccc1Cl` it was 96.8% (active).
Regarding `CC(Br)CN1CCOCC1` (centres undefined), the growth inhibition was 12.8% (inactive).
On to `C(CCC[Te][Te]CCCCCCOC1CCCCO1)CCOC1CCCCO1` (centres undefined), for which the growth inhibition was 62.4% (inactive).
As for `CN1CN(c2ccccc2)C2(CCN(C3Nc4ccccc4O3)CC2)C1=O` (centres undefined), the growth inhibition is 35% (inactive).
On to `[CH3][Sn]([CH3])([Cl])[c]1cc[c]([Sn]([CH3])([CH3])[Cl])cc1`, for which the growth inhibition is 77% (active).
With `O=[C-]CCCCCC[C-]=O.[C-]#[O+].[C-]#[O+].[C-]#[O+].[C-]#[O+].[Fe+6].[Fe+6].[c-]1[c-][c-][cH-][c-]1.[c-]1[c-][c-][cH-][c-]1`, the growth inhibition was 97.8% (active).
In the case of `CCOC(=O)NC(=S)[S][Sb]([S]C(=S)NC(=O)OCC)[S]c1nc2ccc(N=Nc3ccc(NS(=O)(=O)c4ccc(NC(=O)C(N5CC5)(N5CC5)N5CC5)cc4)cc3)cc2s1`, the growth inhibition is 99% (active).
As for `CCC[N+](CCC)(CCC)CCC.N#CN=C([SH2+])[SH2+].N#CN=C([SH2+])[SH2+].[Pt+2]`, the growth inhibition is 14.1% (inactive).
As for `CCCCCCCC/C=C\CCCCCCCCN1CC(C(=O)[O][Pb]([CH2]C)([CH2]C)[CH2]C)CC1=O` (centres undefined), the growth inhibition is 9.45% (inactive).
For `O=c1[nH]cc(Cn2cnc3ncccc3c2=O)c(=O)[nH]1`, the growth inhibition was 40.5% (inactive).
On to `CC(C)(C)C1=CC(=C/C=C/c2cc(C(C)(C)C)[o+]c(C(C)(C)C)c2)C=C(C(C)(C)C)O1`, for which the growth inhibition is 96% (active).
Regarding `S=C(S)N1CCCCC1`, the growth inhibition was 29.4% (inactive) and 33.2% (inactive) and 0.25% (inactive).
With `CN[C@H]1C[C@@H]2O[C@@](C)([C@H]1OC)n1c3ccccc3c3c4c(c5c6ccccc6n2c5c31)C(=O)NC4`, the growth inhibition was 91.5% (active).
For `CC(C)(C)OOC(=O)c1ccccc1`, the growth inhibition was 0.5% (inactive).
`ClCCN(CCCl)CCN1c2ccccc2Sc2ccc3ccccc3c21`: the growth inhibition was 70.9% (active).
As for `CCOC(=O)c1ccccc1N`, the figure is 45.8% (inactive); as for `Cn1cnc(C(=N)[Se])c1N`, -24.8% (inactive); as for `Cc1ccc(NP(=O)(Oc2ccccc2)N(CCCl)CCCl)cc1` (centres undefined), 56.5% (inactive).
In the case of `CCOC(=O)C1=C(C)NC(=O)NC1c1ccc(N(CCCl)CCCl)cc1Cl` (centres undefined) it was -10.8% (inactive); in that of `ClC(C[n+]1ccccc1)c1ccccc1` (centres undefined), -2.5% (inactive) and 7.5% (inactive); in that of `CCCCCCCC1(c2ccc(N)cc2)CCC(=O)NC1=O` (centres undefined), 33.8% (inactive).
As to `COC(=O)C(CCCN=C(N)N[N+](=O)[O-])NC(=O)c1ccc2c(c1O)C(=O)c1ccccc1C2=O` (centres undefined), the growth inhibition was 47.9% (inactive).
As for `Cc1cc(N(CCCl)CCCl)ccc1CN1CCCN(Cc2ccc(N(CCCl)CCCl)cc2C)C1c1ccc(N(CCCl)CCCl)cc1C`, the growth inhibition was 87% (active).
On to `c1ccc([CH2][Pb]([c]2ccccc2)([c]2ccccc2)[c]2ccccc2)cc1`, for which the growth inhibition is 98.5% (active).
In the case of `C[CH2][Sn][CH2]C.c1cc[c]([Ge]([c]2ccccc2)[c]2ccccc2)cc1.c1cc[c]([Sn]([c]2ccccc2)[c]2ccccc2)cc1` it was 98.4% (active); in that of `CCC1(C2=CCCCC2)C(=O)NC(=S)NC1=O`, -32.4% (inactive) and -0.6% (inactive).
Take `N#CC(=C=N)N=C(F)C(C#N)=C(C#N)C#N`: the growth inhibition is 90.3% (active).
In the case of `N#C[SH2+].N#C[SH2+].N#C[SH2+].N#C[SH2+].[Cu+2].c1ccc(C[P+](c2ccccc2)(c2ccccc2)c2ccccc2)cc1` it was 90.7% (active); in that of `CC#N.FC(F)(F)C#CC(F)(F)F.FC(F)(F)C#CC(F)(F)F.FC(F)(F)C#CC(F)(F)F.[W]`, 99.2% (active).
In the case of `CC(C)c1cccc(C(C)C)c1NC(=O)C(=O)CC(=O)CC(c1ccccc1)c1c(O)c2ccccc2oc1=O` (centres undefined), the growth inhibition was 55.2% (inactive).
Consider `CCN(CCCl)c1ccc(/C=C/C2=[N+](C)c3ccccc3C2(C)C)c(C)c1`, for which the growth inhibition is 71.5% (active).
As to `Cc1cc(C)[n+](CCOc2ccc(/C(=C(/Cl)c3ccccc3)c3ccccc3)cc2)c(C)c1`, the growth inhibition was 91.7% (active).
